Measurements: PubChem BioAssay (Tox21)
Results filed as inconclusive are left out. Active and inactive are the calls of the source. The call rests on the fitted dose curve; in most records, active means well fitted cell-killing curve with a large enough effect in the repeat runs; inconclusive means weak or mixed curves, or effect the other way; inactive means flat fitted curve, though single readings scatter.

Test: qHTS RealTime-Glo MT Cell Viability Assay in HEK293 cells - 32 hour (AID 1224868); further: nearly all actives have a fitted effect of over 50% in size; on activity change, negative = cytotoxic: top concentration of the series differs between compounds
Details: RealTime-Glo luminescence; series mostly up to 76.8 µM; activity change, negative = cytotoxic: at the top concentration
Excerpt: National Center for Advancing Translational Sciences [NCATS]
NIH Chemical Genomics Center [NCGC]
U.S. Environmental Protection Agency [EPA]
National Institutes of Environmental Health Sciences [NIEHS]
National Toxicology Program [NTP]
U.S. Food and Drug Administration [FDA]
Measure of cell viability is critical in the cell-base assay. Analysis of cell viability is necessary for the characterization of cell responses to cytotoxic drugs and environmental stress. A RealTime-Glo MT Cell Viability Assay to monitor cell viability in real time of continues cell culture during 40 hours of compound treatment was used to screen Tox21 10K library compounds in Hek293 cells. The RealTime-Glo MT Cell Viability Assay is a nonlytic, homogeneous, bioluminescent method to measure cell viability in real time using a simple, plate-based method. The assay involves adding NanoLuc luciferase and a cell-permeant prosubstrate to cells in culture. Viable cells reduce the proprietary prosubstrate to generate a substrate for NanoLuc luciferase. This substrate diffuses from cells into the surrounding culture medium, where it is rapidly used by the NanoLuc Enzyme to produce a luminescent signal. The signal correlates with the number of viable cells, making the assay well suited for cytotoxicity studies.
Tox21 Assay Protocol Summary:
The mixture of Hek293 cell suspension and reagents were dispensed at 600cells/6 ul/well in 1536-well tissue culture treated black solid bottom plates using a Multidrop dispenser. After the assay plates were incubated at a 37 C/5% CO2 incubator for 5 hours, 23 nL of compounds dissolved in DMSO, positive and negative controls was transferred to the assay plate by a pintool work station. The plates were incubated at 37 C for 40 hours. The luminescence intensity were measured at 0h, 8h, 16h, 24h, 32h and 40h time points using ViewLux plate reader during compound treatment.
On the % scale 0 is the no-effect control and ±100 the full control effect; potency means the concentration at half of the fitted maximal effect.

SMILES	activity change, negative = cytotoxic	Potency
CC1CCN(CCCC(=O)c2ccc(F)cc2)CC1	-5.77% [at 35.3 µM] (inactive)	
O=C1OC(=O)c2cc([N+](=O)[O-])ccc21	13.3% (inactive)	
CCCOCC(C)OCC(C)O (stereo not given)	-2.95% (inactive)	
O=c1[nH]c2ccccc2c(=O)n1CCCl	6.22% [at 35.3 µM] (inactive)	
OCC(O)[C@@H](O)[C@H](O)[C@H](O)CO[C@H]1O[C@H](CO)[C@@H](O)[C@H](O)[C@H]1O (stereo not given in full)	0.55% (inactive)	
CCCC(C)C(=O)O (stereo not given)	-20.5% (inactive)	
Nc1[nH]c(=O)ncc1F	-0.115% [at 35.3 µM] (inactive)	
NC(CS)C(=O)O (stereo not given)	4.87% [at 35.3 µM] (inactive)	
CCO[Si](CCCN=C=O)(OCC)OCC	0.252% (inactive)	
CC(CCO)CCCC(C)(C)O (stereo not given)	-4.83% (inactive)	
CC(O)CN(CCCN(C)C)CCCN(C)C (stereo not given)	3.71% (inactive)	
CC1=CC(=O)CCC1	0.84% (inactive)	
COC(C(=O)O)c1ccccc1 (stereo not given)	3.46% (inactive)	
Cc1ccc(Nc2ccc(O)c3c2C(=O)c2ccccc2C3=O)cc1	7.72% (inactive)	
CCCCc1ccc2cccc(S(=O)(=O)O)c2c1	3.15% (inactive)	
CC(C)(C)C(=O)/C=C/c1ccc(Cl)cc1	3.48% (inactive)	
CO[Si](CCCNCCC[Si](OC)(OC)OC)(OC)OC	6.95% (inactive)	
CCn1c(=O)c2c(nc(/C=C/c3ccc(OC)c(OC)c3)n2C)n(CC)c1=O		1.69 µM (active)
CCCC(C)CO (stereo not given)	7.08% (inactive)	
NC(=O)c1ncn([C@@H]2O[C@H](CO)[C@@H](O)[C@H]2O)c1O	4.85% [at 35.3 µM] (inactive)	

SMILES	activity change, negative = cytotoxic	Potency
CSc1ccc(C=O)cc1	-0.361% (inactive)	
COc1ccc(NC(C)=O)cc1	-5.44% (inactive)	
CCCCCCOC(=O)CC(CC(=O)OCCCCCC)(OC(=O)CCC)C(=O)OCCCCCC	14.3% (inactive)	
CC(C)CCCCCCN	-12.9% (inactive)	
CCCCCCCCCCCCCCCCCC(=O)OCCCCCCCCCCCCCC(C)C	2.73% (inactive)	
CCC(=O)Nc1cccc(N)c1	-2.5% (inactive)	
NC(=O)Nc1nc2ccccc2[nH]1	-21.1% (inactive)	
CCCc1ccc(N)cc1	-2.04% (inactive)	
CCC(C)OC(=O)N1CCCCC1CCO (stereo not given)	-13.3% (inactive)	
COc1cccc(Br)c1	-8.6% (inactive)	
O=C(O)Cc1cc(I)c(Oc2cc(I)c(O)c(I)c2)c(I)c1	5.74% [at 35.3 µM] (inactive)	
N#CCN(CC#N)CCN(CC#N)CC#N	4.41% (inactive)	
COc1cc(C(=O)N2CCOCC2)cc(OC)c1OC	4.27% [at 35.3 µM] (inactive)	
CC(=O)OC(C)(C)C	9.37% (inactive)	
C=C(C)[C@H]1CC=C(C)CC1	2.43% (inactive)	
NC(=O)c1c(Cl)cccc1Cl	0.226% (inactive)	
NC(=O)CCCCC1CCSS1 (stereo not given)	2.57% [at 35.3 µM] (inactive)	
C[C@H](O)C(=O)Nc1c(I)c(C(=O)NC(CO)CO)c(I)c(C(=O)NC(CO)CO)c1I	2.87% [at 35.3 µM] (inactive)	
CCCCCCCCCCCCCCC	5.92% (inactive)	
CC(C)(C)CC(C)(C)N	11.2% (inactive)	
